Assay outcomes (PubChem BioAssay)
Pol beta inh = inhibitors of human DNA polymerase beta; Potency, µM (series often up to 114 µM), for inactives: at the top dose activity change, negative = inhibition, usual class: inhibitors; actives 1.3% (n = 340,000); Pol beta primer extension/strand displacement, fluorescence kinetic; AID 485314; note: potency is the fitted concentration of half-maximal effect; % is set by controls: 0 for no effect and ±100 for the full control effect
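Reaction started by 50 nM substrate onto compound-treated Pol beta (10 nM, 15 min preincubation, room temperature); plates read at 0 min and 10 min. Normalized concentration-effect data fitted by four-parameter Hill equation.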
Pol eta inh = blocks human DNA polymerase eta activity. Q9Y253. recombinant Pol eta, fluorescent DNA replication assay. Potency, µM (doses to about 114 µM), without a hit: at the highest dose activity change, negative = inhibition, hits mostly inhibitors. actives 1.2% (n = 390,000); note: potency is the fitted concentration of half-maximal effect; % is set by controls: 0 for no effect and ±100 for the full control effect
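Fluorescent replication assay: 50 nM final substrate added after a 15 min room-temperature compound preincubation with 10 nM enzyme. Signal taken at 0 min and again at 10 min.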
PI5P4Ka inh = blocks human PI5P4K alpha kinase activity. PI5P4Kalpha enzyme, ADP-Glo luminescence, 60 min; hits give low values. AID 652105. P48426. actives 1.2% (n = 330,000). max response, %; active = max response of -50% or lower; inconclusive = between -30% and -50%; inactive = -30% or higher; note: value at the top dose of about 77 µM; % is set by controls: 0 for no effect and ±100 for the full control effect
Target sequence (P48426 whole entry, looked up): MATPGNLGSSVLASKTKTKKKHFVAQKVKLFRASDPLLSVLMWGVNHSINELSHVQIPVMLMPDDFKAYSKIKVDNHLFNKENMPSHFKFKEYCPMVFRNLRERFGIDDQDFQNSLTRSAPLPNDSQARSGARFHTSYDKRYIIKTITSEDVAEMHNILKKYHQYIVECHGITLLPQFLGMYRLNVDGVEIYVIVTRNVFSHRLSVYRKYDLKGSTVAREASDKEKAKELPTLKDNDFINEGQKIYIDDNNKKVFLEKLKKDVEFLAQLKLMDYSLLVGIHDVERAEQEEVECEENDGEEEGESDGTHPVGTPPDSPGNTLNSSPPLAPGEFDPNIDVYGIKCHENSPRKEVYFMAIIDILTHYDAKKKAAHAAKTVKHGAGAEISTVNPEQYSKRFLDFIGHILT
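Human PI5P4Kalpha with substrate in 0.038 M HEPES pH 7.4, 0.28 mM EGTA, 0.1% CHAPS, 5% DMSO; reaction started with 5 microM ATP (final), 60 min at room temperature. ADP formed read by ADP-Glo luminescence.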
POLI inh = blocks human DNA polymerase iota activity | Q9UNA4 | Pol iota fluorescent replication assay, 10 min | Potency, µM (series often up to 115 µM), for the others: at the highest dose activity, negative = inhibition, actives largely listed as inhibitors | actives 1% (n = 390,000); note: potency is the fitted concentration of half-maximal effect
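Pol iota at 10 nM preincubated 15 min with compounds at room temperature; reaction started with fluorescent substrate, 50 nM final. Fluorescence read kinetically at 0 and 10 min; buffer-only wells as negative control.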
Pol kappa inh = blocks human DNA polymerase kappa activity. Q9UBT6. purified Pol kappa, fluorescent DNA synthesis assay, 10 min. Potency, µM (doses to about 107 µM), without a hit: at the highest dose activity, negative = inhibition, actives largely listed as inhibitors. actives 0.53% (n = 400,000); note: potency is the fitted concentration of half-maximal effect; % is set by controls: 0 for no effect and ±100 for the full control effect
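50 nM final substrate added after 15 min RT preincubation of 10 nM Pol kappa with compound; fluorescence read at 0 and 10 min.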
WRN inhibitor = blocks human WRN helicase. Q14191. WRN helicase unwinding, fluorescent forked duplex, kinetic. Potency, µM (highest dose often 114 µM), for inactives: at the top dose activity change, negative = inhibition, hits mostly inhibitors. actives 0.46% (n = 360,000). AID 651768; note: potency is the fitted concentration of half-maximal effect; % is set by controls: 0 for no effect and ±100 for the full control effect; nearly all actives have a fitted effect of over 55% in size
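WRN at 20 nM final was preincubated with compound for 15 min at room temperature; reaction started with 100 nM forked duplex oligonucleotide carrying fluorophore and quencher plus 2 mM ATP (final). Unwinding followed kinetically by red fluorescence (ex 525/em 598 nm).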
Active calls of the source: *; ? = inconclusive; / = no result given; [ ] = dose if it differs, or a comment. Most compounds without a hit are left out; they make up all but 2.8% or so of the library. Unless noted, calls come from the whole dose curve; as a rule, active = well fitted curve in the direction sought with a large enough effect; inconclusive = small, poorly fitted or top-dose-only effect, or another doubt; inactive = no such curve, though single readings can be large; an effect the other way counts as inactive or inconclusive.

SMILES	Pol beta inh	Pol eta inh	PI5P4Ka inh	POLI inh	Pol kappa inh	WRN inhibitor
Cc1cc2c(=O)n(Cc3ccco3)c(SCC(=O)N3CCCc4ccccc43)nc2s1	?	8%	/	-32%	-5%	-10%
CCOc1cc(C(c2c(O)nc(SC)[nH]c2=O)c2c(O)nc(SC)[nH]c2=O)ccc1O	/	-13%	?	?	-3%	?
NC(=O)c1ccc(OCC(F)(F)F)nc1	0%	-3%	1	-5%	3%	-2%
CC(=O)c1ccc(-c2cnc3c(NC=O)cc(-c4cnn(C)c4)cn23)cc1	/	/	-57*	/	/	1%[57.1 µM]
c1coc(CNc2ncnc3c2nc2n3CCCC2)c1	/	/	/	3%	2%	/
O=C(O)c1nc(NCc2ccccc2)ncc1Cl	34%	-9%	-4	-20%	11%	3%
CC1(C)C(=O)Nc2ccccc2N1C(=O)COC(=O)c1cccnc1	/	?	?	28µM*	-30%	-3%[11.6 µM]
O=C(CN1C(=O)S/C(=C\c2cccs2)C1=O)Nc1ccc(O)c(C(=O)O)c1	?	-16%	-58*	8%	-2%	-8%[57.1 µM]
N=c1c(C(=O)NCc2ccco2)cc2c(=O)n3ccccc3nc2n1CCc1ccccc1	32µM*	?	-15	?	-27%	-13%
C#CCOCCOCCOCCNc1nc(N2CCN(C(=O)CCCCCCCCCCNC(=O)[C@H]([C@@H](C)CC)n3cc(CCCCN=C(N)N)nn3)CC2)nc(N2CCN(C(=O)CCCCCCCCCCNC(=O)[C@H](CCCCN)n3cc(C)nn3)CC2)n1	/	?	-89*	?	-10%	28µM*
O=C(Nc1nc(-c2cccs2)cs1)C1CC(=O)N(c2ccc3c(c2)OCCO3)C1 (stereo unspecified)	/	/	/	-22%	-10%	/
COc1cc(NC(=O)C2CCCN(S(=O)(=O)c3ccc4c(c3)CCCN4C(C)=O)C2)cc(OC)c1 (stereo unspecified)	3%	-10%	4	-2%	-15%	-26%[57.1 µM]
O=C(/C=C/c1ccc(Br)o1)NCc1ccccc1	0.71µM*	-8%	-9	?	?	-15%[57.1 µM]
O=C(O)c1cc(N/N=C/c2ccc3c(c2)OCO3)ccc1Cl	33%	-5%	-53*	21%	-15%	-22%[57.1 µM]
CC(C)(C)c1ccc(OCCSc2nc(-c3cccs3)nc3cc(=O)[nH]n23)cc1	32µM*	?	/	25%	?	/
Brc1ccc(-c2nn3c(-c4ccco4)nnc3s2)o1	45µM*	?	/	?	?	?
Nc1cc2nc3ccccc3oc-2cc1=O	25µM*	?	-28	20µM*	45µM*	-1%[11.6 µM]
CC1CCN(CC(=O)Nc2ccc(S(=O)(=O)N3CCC(C)CC3)cc2)CC1	-3%	-25%	-8	45%	-4%	?
O=c1c2ccccc2nc(/C=C/c2ccc([N+](=O)[O-])o2)n1CCCO	?	16µM*	-10	-28%	1%	-7%
COc1ccc(C(=O)COC(=O)c2ccc3c(c2)OCCO3)c(OC)c1	/	?	-26	?	-26%	-14%
CC(Oc1ccccc1)C(=O)NC1C(=O)N2C(C(=O)O)C(C)(C)S[C@@H]12 (stereo partly specified)	/	/	/	/	-9%[60.1 µM]	/
CCc1ccc(-c2csc3ncn(CC)c(=O)c23)cc1	-26%	-14%	2	9%	-1%	4%
O=C(N/N=C/c1cccc([N+](=O)[O-])c1)c1cc(-c2ccccc2)nc2ccccc12	11%	-7%	-3	-1%	-1%	1%
c1ccc2sc(N3CCOCC3)nc2c1	15%	-10%	/	15%	7%	2%
Cc1cc(C(=O)Nc2cccc3c2O[C@@H](CN(C)S(=O)(=O)c2ccccc2)[C@H](C)CN([C@@H](C)CO)C3=O)n(C)n1	/	-17%	-1	49%	4%	6%
SMILES	Pol beta inh	Pol eta inh	PI5P4Ka inh	POLI inh	Pol kappa inh	WRN inhibitor
Cc1cc(N=NC(=O)c2ccccc2)ccc1O	0%	2%	-12	?	-12%	5%
COc1cccc(-n2c(-c3ccccc3F)nc3c(cnn3-c3ccc(C)cc3)c2=O)c1	5%	-10%	/	16µM*	-16%	/
Cc1ccc(CN2CCCn3nc(C(=O)NCc4ccc(N(C)C)cc4)cc3C2=O)cc1	-18%	-13%	/	-10%	3%[60.1 µM]	/
O=C(CSc1n[nH]c(-c2cccnc2)n1)Nc1ccc(Br)cc1	-1%	2%	-5	16%	-5%	2%
CCOC(=O)C1=C(Cc2ccc(OC)cc2)C(=O)c2ccccc2C1=O	0%	?	/	?	-13%	50µM*
Cc1ccc(C)c(N2N=C(C(=O)NCCN3C(=O)S/C(=C\c4cccnc4)C3=O)CCC2=O)c1	/	?	-27	50µM*	-24%	-1%[11.6 µM]
Cc1cc(/C=N/NC(=O)c2cccc(N(C)C)c2)c(C)n1-c1cc(C(=O)O)cc(C(=O)O)c1	18µM*	20µM*	?	10µM*	32µM*	?
CCOC(=O)C1=C(C)N(CCCC(=O)O)C(=O)NC1c1ccccc1 (stereo unspecified)	/	-6%	-57*	13%	-9%	3%
CC(=O)NC(c1ccccc1)c1cc(Cl)c2cccnc2c1O (stereo unspecified)	29%	-5%	-2	34%	7%	12%
O=C(CSc1nc(-c2ccccc2)nc2ccc(F)cc12)Nc1ccc(C(=O)O)cc1	-10%	?	?	-6%	-14%	-21%[57.1 µM]
Cc1cc(NC(=O)c2sc(Nc3ccc(F)c(Cl)c3)nc2N)no1	1%	-17%	?	145%	-1%	-3%
Cc1ccc(NC(=O)CN2C(=O)S/C(=C\c3cccn3C)C2=O)cc1	5%	-12%	/	9%	-8%	-5%
COC(=O)C1=C(C)N(CCCC(=O)O)C(=O)NC1c1cc2c(cc1[N+](=O)[O-])OCO2 (stereo unspecified)	10µM*	50µM*	-62*	13µM*	45µM*	-11%
CC(C)OC(=O)c1cc(-c2ccc(C=O)o2)ccc1Cl	20µM*	?	-23	7%	-8%	-9%
CCOc1ccc(NS(=O)(=O)c2ccc3[nH]cc(C(=O)NCc4ccccc4)c(=O)c3c2)cc1	11µM*	?	/	89µM*	-34%	/
Cc1ccc(CN(Cc2cc3cc4c(cc3[nH]c2=O)OCCO4)Cc2nnnn2Cc2ccco2)cc1	28µM*	?	/	20µM*	71µM*	-20%[11.6 µM]
